Data as given in PubChem BioAssay (EPA / NIEHS).
Results filed as inconclusive are left out. The source made the active and inactive calls. The calls were made as follows, unless noted: active = hit-call score of the fitted dose curve at least 0.9, where 1 is the maximum; inactive = score below 0.9.

Key:
[1] = molecular target: Paired box protein Pax-6 (Homo sapiens) (UniProt P26367); test: ATG_Pax6_CIS: Attagene CIS-FACTORIAL HepG2 Assay for human Paired Box 6 (PAX6) (AID 2282956); conditions: HepG2 CIS-FACTORIAL PAX6 reporter transcription, RNA readout; actives raise or lower the signal
Chain of Paired box protein Pax-6 (Homo sapiens) (P26367 whole entry, looked up): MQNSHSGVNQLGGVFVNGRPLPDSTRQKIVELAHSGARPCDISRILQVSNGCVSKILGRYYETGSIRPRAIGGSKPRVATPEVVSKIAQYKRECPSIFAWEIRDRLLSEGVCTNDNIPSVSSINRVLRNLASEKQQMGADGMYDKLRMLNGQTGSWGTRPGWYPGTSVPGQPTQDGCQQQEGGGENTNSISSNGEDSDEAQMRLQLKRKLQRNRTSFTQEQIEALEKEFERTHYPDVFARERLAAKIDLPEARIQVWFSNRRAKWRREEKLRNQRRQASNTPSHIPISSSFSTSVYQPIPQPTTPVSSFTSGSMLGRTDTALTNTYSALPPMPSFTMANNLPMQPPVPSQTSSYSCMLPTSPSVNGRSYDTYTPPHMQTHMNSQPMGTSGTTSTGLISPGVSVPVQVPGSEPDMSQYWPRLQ
In short: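 HepG2 cells transiently transfected with cis-promoter-driven multiplexed reporter units sensing endogenous transcription factor activity; 24 h chemical exposure. Reporter mRNA quantified by RT-PCR, 6-FAM labelling, HpaI digestion and capillary electrophoresis; bidirectional fit versus DMSO baseline.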

[2] = ATG_PXRE_CIS: Attagene CIS-FACTORIAL HepG2 Assay for human Pregnane X Receptor Element (PXRE) (AID 2282957); conditions: HepG2 Attagene CIS-FACTORIAL PXRE reporter, mRNA; actives raise or lower the signal
In short: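 Transiently transfected HepG2 cells were dosed and incubated for 24 h. RNA was then isolated, DNase-treated, reverse-transcribed and reporter sequences amplified. Labeled, HpaI-digested fragments were quantified by capillary electrophoresis against DMSO.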

[3] = ATG_Sox_CIS: Attagene CIS-FACTORIAL HepG2 Assay for human SRY-box transcription factor (SOX) (AID 2282960); conditions: HepG2 Attagene cis-factorial SOX reporter, mRNA; actives raise or lower the signal
In short: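 Gain- or loss-of-signal endpoint, fitted bidirectionally with DMSO as negative control. Based on reporter mRNA from transfected HepG2 cells harvested 24 h post-treatment and quantified via RT-PCR and capillary electrophoresis.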

[4] = molecular target: Transcription factor Sp1 (Homo sapiens) (UniProt P08047); test: ATG_Sp1_CIS: Attagene CIS-FACTORIAL HepG2 Assay for human Specificity Protein 1 (Sp1) (AID 2282961); conditions: HepG2 Sp1 cis-reporter transcription, actives raise or lower the signal
Chain of Transcription factor Sp1 (Homo sapiens) (P08047 whole entry, looked up, the tested form may be a part): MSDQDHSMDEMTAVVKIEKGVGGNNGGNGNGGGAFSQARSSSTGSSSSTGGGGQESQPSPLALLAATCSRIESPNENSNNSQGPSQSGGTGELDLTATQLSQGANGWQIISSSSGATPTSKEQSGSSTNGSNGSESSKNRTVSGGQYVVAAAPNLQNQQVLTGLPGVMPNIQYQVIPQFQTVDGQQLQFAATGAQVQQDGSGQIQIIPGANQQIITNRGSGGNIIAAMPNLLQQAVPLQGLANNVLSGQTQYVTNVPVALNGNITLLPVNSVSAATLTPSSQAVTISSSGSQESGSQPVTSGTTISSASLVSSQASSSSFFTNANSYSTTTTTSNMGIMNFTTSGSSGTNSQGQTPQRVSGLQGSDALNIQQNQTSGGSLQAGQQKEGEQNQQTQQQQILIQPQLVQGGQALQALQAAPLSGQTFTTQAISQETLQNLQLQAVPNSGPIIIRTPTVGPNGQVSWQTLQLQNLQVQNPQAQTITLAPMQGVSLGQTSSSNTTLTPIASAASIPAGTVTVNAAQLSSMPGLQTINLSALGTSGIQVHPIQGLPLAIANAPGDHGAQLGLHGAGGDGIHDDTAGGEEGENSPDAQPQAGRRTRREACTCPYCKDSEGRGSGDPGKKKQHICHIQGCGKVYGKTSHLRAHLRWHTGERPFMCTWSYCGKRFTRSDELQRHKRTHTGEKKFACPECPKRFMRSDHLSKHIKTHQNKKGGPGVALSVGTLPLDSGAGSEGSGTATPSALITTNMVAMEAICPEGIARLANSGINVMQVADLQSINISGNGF
In short: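 Endpoint reflects endogenous Sp1 transcriptional activity, not an exogenous fusion protein: HepG2 cells with transfected cis-regulated reporters, 24 h dosing, RT-PCR/capillary electrophoresis mRNA read-out, DMSO-normalised bidirectional fit.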

[5] = ATG_SREBP_CIS: Attagene CIS-FACTORIAL HepG2 Assay for human Sterol Regulatory Element Binding (SREBP) (AID 2282962); conditions: HepG2 Attagene cis-factorial SREBP reporter, mRNA; actives raise or lower the signal
In short: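 HepG2 cells transiently transfected with multiplexed cis-promoter reporter units sensing endogenous transcription factors; reporter mRNA measured 24 h after dosing by RT-PCR, 6-FAM labeling, HpaI digestion and capillary electrophoresis. Bidirectional fit versus DMSO.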

[6] = molecular target: Signal transducer and activator of transcription 3 (Homo sapiens) (UniProt P40763); test: ATG_STAT3_CIS: Attagene CIS-FACTORIAL HepG2 Assay for human Signal Transducer and Activator of Transcription 3 (STAT3) (AID 2282963); conditions: HepG2, Attagene cis-factorial STAT3 reporter transcription; actives raise or lower the signal
Chain of Signal transducer and activator of transcription 3 (Homo sapiens) (P40763 whole entry, looked up): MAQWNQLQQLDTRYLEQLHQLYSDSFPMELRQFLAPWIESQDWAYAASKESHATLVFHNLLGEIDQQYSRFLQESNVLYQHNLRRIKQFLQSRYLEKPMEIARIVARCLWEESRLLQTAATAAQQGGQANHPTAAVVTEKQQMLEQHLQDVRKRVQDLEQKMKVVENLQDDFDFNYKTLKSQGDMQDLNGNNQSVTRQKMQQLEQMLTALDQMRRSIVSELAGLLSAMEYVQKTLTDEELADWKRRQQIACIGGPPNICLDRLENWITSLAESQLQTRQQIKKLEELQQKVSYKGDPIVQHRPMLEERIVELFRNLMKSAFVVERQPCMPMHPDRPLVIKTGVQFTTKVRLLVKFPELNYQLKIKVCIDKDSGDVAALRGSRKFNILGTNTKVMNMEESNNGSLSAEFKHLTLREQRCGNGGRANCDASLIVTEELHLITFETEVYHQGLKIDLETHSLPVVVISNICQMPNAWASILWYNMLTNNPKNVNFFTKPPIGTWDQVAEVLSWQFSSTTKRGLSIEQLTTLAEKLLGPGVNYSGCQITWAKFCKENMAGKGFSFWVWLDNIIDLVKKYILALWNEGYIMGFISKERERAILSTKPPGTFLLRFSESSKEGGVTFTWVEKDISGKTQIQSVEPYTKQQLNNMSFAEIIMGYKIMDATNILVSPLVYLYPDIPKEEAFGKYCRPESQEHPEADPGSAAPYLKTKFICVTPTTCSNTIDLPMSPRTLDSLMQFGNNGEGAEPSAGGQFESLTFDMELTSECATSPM
In short: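 After a 24 h compound incubation, total RNA from MRTU-transfected HepG2 cells was converted to cDNA and reporter sequences PCR-amplified, labelled and profiled by capillary electrophoresis. Gain and loss of signal were referenced to DMSO.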

[7] = ATG_TA_CIS: Attagene CIS-FACTORIAL HepG2 Assay for human TA Basal Promoter (AID 2282964); conditions: HepG2 Attagene CIS-factorial TA basal promoter reporter; actives raise or lower the signal
In short: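 HepG2 cells transiently transfected with multiple reporter units under cis promoter elements, reporting endogenous transcription factor activity; this endpoint tracks the TA basal promoter as background control. Reporter mRNA after 24 h dosing measured by RT-PCR/capillary electrophoresis; bidirectional fits versus DMSO.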

[8] = ATG_TCF_b_cat_CIS: Attagene CIS-FACTORIAL HepG2 Assay for human T-Cell-Factor with beta-catenin (TCF/b-cat) (AID 2282965); conditions: HepG2 TCF/beta-catenin cis-reporter transcription, actives raise or lower the signal
In short: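 Endogenous transcription factor activity is captured through cis-promoter reporter constructs transiently introduced into human HepG2 liver cells. Induced reporter mRNA is measured after 24 h and fitted bidirectionally relative to DMSO.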

[9] = ATG_TAL_CIS: Attagene CIS-FACTORIAL HepG2 Assay for human TAL Basal Promoter (AID 2282966); conditions: HepG2 Attagene cis-factorial TAL promoter reporter; actives raise or lower the signal;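 also: background control endpoint measuring basal TAL promoter reporter mRNA not a specific factor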
In short: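 Readout: reporter mRNA, fluorescence by CE. System: HepG2, transient multi-reporter transfection, endogenous TF activity. Exposure: 24 h. Analysis: bidirectional, DMSO-normalized; background control.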

[10] = ATG_TGFb_CIS: Attagene CIS-FACTORIAL HepG2 Assay for human Transforming Growth Factor (TGF) (AID 2282967); conditions: HepG2 Attagene CIS TGFb reporter, mRNA transcription; actives raise or lower the signal
In short: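 HepG2 cells transiently transfected with cis-promoter-driven multiple reporter units measure endogenous TF activity; reporter mRNA quantified at 24 h by RT-PCR, FAM labeling, HpaI digestion and capillary electrophoresis. Bidirectional fit vs DMSO.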

[11] = ATG_VDRE_CIS: Attagene CIS-FACTORIAL HepG2 Assay for human Vitamin D Receptor Element (VDRE) (AID 2282968); conditions: HepG2 VDRE cis-reporter transcription, actives raise or lower the signal
In short: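 In transiently transfected HepG2 liver cells, gain or loss of reporter mRNA after 24 h exposure is scored relative to DMSO, using fluorescence detection by capillary electrophoresis of RT-PCR products.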

[12] = molecular target: Nuclear receptor subfamily 1 group I member 3 (Homo sapiens) (UniProt Q14994); test: ATG_CAR_TRANS: Attagene TRANS-FACTORIAL HepG2 Assay for human Constitutive Androstane Receptor (CAR) (AID 2282969; active = hit-call score of the fitted dose curve at least 0.9, where 1 is the maximum;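 also: activators raise reporter mRNA above DMSO so AC50 marks induction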); conditions: HepG2 Attagene TRANS-FACTORIAL CAR reporter
Chain of Nuclear receptor subfamily 1 group I member 3 (Homo sapiens) (Q14994 whole entry, looked up, the tested form may be a part): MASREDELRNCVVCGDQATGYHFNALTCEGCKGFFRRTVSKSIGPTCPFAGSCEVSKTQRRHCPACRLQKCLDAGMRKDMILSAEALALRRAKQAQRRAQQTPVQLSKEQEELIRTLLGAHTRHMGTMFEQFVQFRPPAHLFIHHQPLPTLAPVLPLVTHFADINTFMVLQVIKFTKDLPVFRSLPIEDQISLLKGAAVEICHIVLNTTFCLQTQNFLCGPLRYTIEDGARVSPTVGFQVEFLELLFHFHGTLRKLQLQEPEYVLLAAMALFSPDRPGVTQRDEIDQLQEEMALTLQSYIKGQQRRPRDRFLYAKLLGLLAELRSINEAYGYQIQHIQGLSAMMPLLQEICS
In short: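 Readout is reporter mRNA induction, quantified by fluorescent primer extension and capillary electrophoresis after RT-PCR. Cells were HepG2 transiently carrying chimeric NR-Gal4 constructs with GAL4-UAS reporters, treated for 24 h; activity scored upward from DMSO.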

[13] = molecular target: Estrogen receptor (Homo sapiens) (UniProt P03372); test: ATG_ERa_TRANS: Attagene TRANS-FACTORIAL HepG2 Assay for human Estrogen Receptor alpha (ERa) (AID 2282970; active = hit-call score of the fitted dose curve at least 0.9, where 1 is the maximum); conditions: HepG2 Attagene TRANS ERa GAL4 reporter, mRNA
Chain of Estrogen receptor (Homo sapiens) (P03372 whole entry, looked up, the tested form may be a part): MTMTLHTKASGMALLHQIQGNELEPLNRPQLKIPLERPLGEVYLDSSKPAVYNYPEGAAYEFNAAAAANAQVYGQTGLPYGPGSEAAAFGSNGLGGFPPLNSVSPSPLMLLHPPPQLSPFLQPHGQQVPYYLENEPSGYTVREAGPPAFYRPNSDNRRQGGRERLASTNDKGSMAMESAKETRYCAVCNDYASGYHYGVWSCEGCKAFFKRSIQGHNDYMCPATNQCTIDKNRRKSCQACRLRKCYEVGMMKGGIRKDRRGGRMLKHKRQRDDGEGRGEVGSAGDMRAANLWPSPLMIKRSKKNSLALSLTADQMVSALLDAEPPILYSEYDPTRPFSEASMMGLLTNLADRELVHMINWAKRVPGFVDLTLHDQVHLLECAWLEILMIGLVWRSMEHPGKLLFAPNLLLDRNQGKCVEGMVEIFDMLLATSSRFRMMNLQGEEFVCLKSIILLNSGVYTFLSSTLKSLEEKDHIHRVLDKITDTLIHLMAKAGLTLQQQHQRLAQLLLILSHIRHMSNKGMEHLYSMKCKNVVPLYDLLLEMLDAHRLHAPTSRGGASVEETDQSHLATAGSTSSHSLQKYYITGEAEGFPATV
In short: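 Transactivation via ERa-Gal4 chimera in HepG2; 24 hour incubation; reporter mRNA detected by fluorescence RT-PCR and capillary electrophoresis.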

[14] = molecular target: X-box-binding protein 1 (Homo sapiens) (UniProt P17861); test: ATG_Xbp1_CIS: Attagene CIS-FACTORIAL HepG2 Assay for human X-box Binding Protein 1 (XBP1) (AID 2282972); conditions: HepG2 XBP1 cis-element reporter, Attagene multiplex; actives raise or lower the signal
Chain of X-box-binding protein 1 (Homo sapiens) (P17861 whole entry, looked up): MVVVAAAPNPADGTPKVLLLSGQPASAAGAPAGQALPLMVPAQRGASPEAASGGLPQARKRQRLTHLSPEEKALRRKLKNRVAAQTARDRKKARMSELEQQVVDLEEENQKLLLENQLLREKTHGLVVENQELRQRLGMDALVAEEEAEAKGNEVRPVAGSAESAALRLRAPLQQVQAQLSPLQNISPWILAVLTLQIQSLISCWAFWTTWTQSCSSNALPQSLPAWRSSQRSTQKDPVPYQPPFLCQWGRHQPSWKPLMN
In short: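 HepG2 cells transiently transfected with multiple cis-element reporter units report endogenous TF activity; 24 h exposure, then reporter mRNA measured by RT-PCR, 6-FAM labelling, HpaI digestion and capillary electrophoresis. Bidirectional fitting versus DMSO.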

[15] = ATG_GAL4_TRANS: Attagene TRANS-FACTORIAL HepG2 Assay for GAL4 (Internal Marker) (AID 2282976; active = hit-call score of the fitted dose curve at least 0.9, where 1 is the maximum); conditions: HepG2 Attagene TRANS GAL4 internal marker reporter
In short: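 Fluorescence from capillary electrophoresis of labelled RT-PCR products quantifies reporter mRNA induction after 24 h dosing of HepG2 cells carrying transfected GAL4-UAS reporter transcription units. Vehicle DMSO serves as baseline.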

[16] = ATG_M_19_TRANS: Attagene TRANS-FACTORIAL HepG2 Assay for M19 Transcription Factor (Internal Marker) (AID 2282974; active = hit-call score of the fitted dose curve at least 0.9, where 1 is the maximum); conditions: HepG2 Attagene TRANS-FACTORIAL M19 internal marker reporter
In short: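 Using RT-PCR and capillary electrophoresis, reporter mRNA from transiently transfected human HepG2 cells was quantified following 24 h exposure; activity was fitted in the positive direction against DMSO.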

[17] = ATG_RORE_CIS: Attagene CIS-FACTORIAL HepG2 Assay for human RAR-related Orphan Receptor Element (RORE) (AID 2282959); conditions: HepG2 Attagene cis-factorial RORE reporter, mRNA; actives raise or lower the signal
In short: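 Transiently transfected HepG2 reporter cells were treated 24 h. Reporter transcripts were detected by RT-PCR and capillary electrophoresis, with bidirectional fitting against DMSO.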

[18] = molecular target: Steroid hormone receptor ERR1 (Homo sapiens) (UniProt P11474); test: ATG_ERRa_TRANS: Attagene TRANS-FACTORIAL HepG2 Assay for human Estrogen-Related Receptor alpha (ERRa) (AID 2282971; active = hit-call score of the fitted dose curve at least 0.9, where 1 is the maximum); conditions: HepG2 Attagene TRANS reporter, ERRa transactivation
Chain of Steroid hormone receptor ERR1 (Homo sapiens) (P11474 whole entry, looked up, the tested form may be a part): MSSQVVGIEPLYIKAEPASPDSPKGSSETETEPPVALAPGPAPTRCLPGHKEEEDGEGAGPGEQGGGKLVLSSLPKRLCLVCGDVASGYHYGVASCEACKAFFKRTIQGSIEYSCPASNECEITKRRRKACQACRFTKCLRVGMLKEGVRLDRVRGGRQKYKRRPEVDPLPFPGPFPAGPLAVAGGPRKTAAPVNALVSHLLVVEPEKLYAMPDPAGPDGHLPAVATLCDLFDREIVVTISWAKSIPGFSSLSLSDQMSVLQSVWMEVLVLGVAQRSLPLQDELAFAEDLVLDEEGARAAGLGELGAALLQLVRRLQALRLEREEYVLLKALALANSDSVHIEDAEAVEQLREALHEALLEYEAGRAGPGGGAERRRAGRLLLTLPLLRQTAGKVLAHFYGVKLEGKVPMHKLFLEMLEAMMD
In short: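 HepG2 cells were transiently transfected with multiple GAL4-UAS reporter units, then dosed with compound for 24 h. Total RNA was reverse-transcribed, reporter cDNA PCR-amplified and fluorescently labelled, and fragments resolved by capillary electrophoresis; induction was compared with DMSO.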

[19] = molecular target: Estrogen-related receptor gamma (Homo sapiens) (UniProt P62508); test: ATG_ERRg_TRANS: Attagene TRANS-FACTORIAL HepG2 Assay for human Estrogen-Related Receptor gamma (ERRg) (AID 2282977; active = hit-call score of the fitted dose curve at least 0.9, where 1 is the maximum;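 also: hits increase reporter signal over DMSO so potencies reflect activators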); conditions: HepG2 Attagene TRANS reporter, ERRg transactivation
Chain of Estrogen-related receptor gamma (Homo sapiens) (P62508 whole entry, looked up, the tested form may be a part): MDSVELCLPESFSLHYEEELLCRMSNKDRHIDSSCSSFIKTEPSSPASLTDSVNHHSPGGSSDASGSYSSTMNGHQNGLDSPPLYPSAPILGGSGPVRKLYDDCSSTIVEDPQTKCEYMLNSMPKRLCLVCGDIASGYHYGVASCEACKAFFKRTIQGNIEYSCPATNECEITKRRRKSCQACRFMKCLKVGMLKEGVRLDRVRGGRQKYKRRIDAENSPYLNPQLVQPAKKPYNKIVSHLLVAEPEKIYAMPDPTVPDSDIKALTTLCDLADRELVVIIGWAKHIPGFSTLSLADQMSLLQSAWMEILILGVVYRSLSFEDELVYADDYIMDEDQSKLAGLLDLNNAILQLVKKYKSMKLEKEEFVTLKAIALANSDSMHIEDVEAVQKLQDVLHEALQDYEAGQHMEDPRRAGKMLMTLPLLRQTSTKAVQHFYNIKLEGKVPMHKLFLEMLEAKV
In short: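 HepG2 cells transiently transfected with multiplexed GAL4-UAS reporter units and chimeric NR-Gal4 constructs were exposed to test chemicals for 24 h. Reporter mRNA was measured by RT-PCR, 6-FAM primer extension, HpaI digestion and capillary electrophoresis; gain-of-signal versus DMSO.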

[20] = ATG_PPRE_CIS: Attagene CIS-FACTORIAL HepG2 Assay for human Peroxisome Proliferator-activated Response Element (PPRE) (AID 2282958); conditions: HepG2 PPRE cis-element reporter, Attagene transcription factor profiling; actives raise or lower the signal
In short: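 Measured endpoint: PPRE-controlled reporter mRNA, detected by RT-PCR and capillary electrophoresis fluorescence, from transiently transfected HepG2 cells 24 h after dosing. Curves fitted in both directions using DMSO baseline.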

Measured: AC50

CNC(=S)N(C)C
not listed: [16] | [17] | [18] | [19] | [20]
inactive: all other assays above

CC(C)(C)c1ccc(OC(=O)c2ccccc2O)cc1
active: [2] 15.3 µM | [13] 6.14 µM
inactive: [1] | [4] | [5] | [7] | [8] | [9] | [10] | [11] | [12] | [14]

CC1=CC[C@H](C(C)C)C=C1
active: [2] 1.98 µM
not listed: [8] | [11] | [17] | [18] | [19] | [20]
inactive: all other assays above

Nc1ccc(N)c(Cl)c1
active: [1] 52.9 µM | [2] 8.87 µM | [5] 43.7 µM | [11] 33.4 µM | [13] 25.5 µM
not listed: [7] | [15] | [17] | [18] | [19] | [20]
inactive: all other assays above

O=P(O)(O)Oc1ccccc1
not listed: [12] | [13] | [15] | [16] | [17] | [18] | [19] | [20]
inactive: all other assays above

CC(C)c1ccc2cc(C(C)C)ccc2c1
active: [3] 59.9 µM | [13] 13.7 µM
not listed: [12] | [15] | [16] | [17] | [18] | [19] | [20]
inactive: all other assays above

NCCCN1CCN(CCCN)CC1
active: [2] 53.7 µM
not listed: [15] | [17] | [18] | [19] | [20]
inactive: all other assays above

O=C1C(N(CO)C(=O)NCO)N(CO)C(=O)N1CO (stereo unspecified)
not listed: [17] | [18] | [19] | [20]
inactive: all other assays above

O=C(Cl)c1cc(C(=O)Cl)cc(C(=O)Cl)c1
active: [2] 47.6 µM | [10] 132 µM | [11] 46 µM
inactive: [1] | [3] | [4] | [5] | [6] | [7] | [9] | [14]

CC(C)c1ccc2c(c1)CC[C@H]1[C@](C)(CN)CCC[C@]21C
active: [1] 6.4 µM | [3] 6.13 µM | [8] 5.65 µM | [11] 5.66 µM | [14] 5.24 µM
inactive: [2] | [4] | [5] | [6] | [7] | [9] | [10] | [13]

c1ccc2c(c1)ccc1ncccc12
active: [2] 25.3 µM
not listed: [3] | [4] | [6] | [10] | [11] | [12] | [15] | [20]
inactive: all other assays above

CCN(CCO)c1cccc(C)c1
not listed: [2]
inactive: all other assays above
